LDHA inh: LDHA (human) enzyme inhibition; P00338; 480,000 compounds, 0.15% hits; activity change, % (values are at about 110 or 230 µM); AID 1347041; purified LDHA, NADH/diaphorase-resazurin fluorescence; active compounds read low; in the data active = activity change below about -30%;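 note: plate controls were DMSO wells for no effect and wells without enzyme for full effect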
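Enzyme activity of human lactate dehydrogenase 5 (2 nM; 0.06 mM NADH, 0.2 mM pyruvate, 5 min, RT) is measured via a resazurin/diaphorase fluorescence readout of residual NADH.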
TRHR PAM: allosteric enhancers of human TRH receptor; TRHR cells, fluo-8 calcium fluorescence, EC20 TRH enhancement; enhancement, % at 2 µM; 360,000 compounds, 0.66% hits; AID 493056; in the data active = enhancement above about 30%; note: 0% is about no effect
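Enhancer read-out: after compound pinning and an initial kinetic agonist-mode read, an EC20 of TRH (10 nM final) was injected and fluo-8 calcium signal (Ex 480/Em 530) followed at 1 s/cycle for 100 cycles in TRHR-expressing cells.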
TRHR agonist: agonists of human TRH receptor; TRHR cells, calcium flux fluo-8, FDSS agonist mode; activation, % at 2 µM; 360,000 compounds, 0.18% hits; AID 493084; P34981; note: 0% is about no effect
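Agonist-mode FDSS calcium read (Ex 480/Em 530, 1 s cycles) in 1536-well TRHR cells with fluo-8 dye, after 10-cycle baseline and 23 nL compound addition; TRH at EC20 (10 nM final) added afterwards for the enhancer phase.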
D1 antagonist: blocks dopamine activation of the human D1 receptor; P21728; HEK293 TREx D1 cells, calcium flux, dopamine EC80; active compounds read low; activity change, negative = inhibition, % at 10 µM; 360,000 compounds, 3.2% hits; in the data active = activity change below about -30%; note: % is set by controls: 0 for no effect and ±100 for the full control effect
Target sequence (P21728 whole entry, looked up): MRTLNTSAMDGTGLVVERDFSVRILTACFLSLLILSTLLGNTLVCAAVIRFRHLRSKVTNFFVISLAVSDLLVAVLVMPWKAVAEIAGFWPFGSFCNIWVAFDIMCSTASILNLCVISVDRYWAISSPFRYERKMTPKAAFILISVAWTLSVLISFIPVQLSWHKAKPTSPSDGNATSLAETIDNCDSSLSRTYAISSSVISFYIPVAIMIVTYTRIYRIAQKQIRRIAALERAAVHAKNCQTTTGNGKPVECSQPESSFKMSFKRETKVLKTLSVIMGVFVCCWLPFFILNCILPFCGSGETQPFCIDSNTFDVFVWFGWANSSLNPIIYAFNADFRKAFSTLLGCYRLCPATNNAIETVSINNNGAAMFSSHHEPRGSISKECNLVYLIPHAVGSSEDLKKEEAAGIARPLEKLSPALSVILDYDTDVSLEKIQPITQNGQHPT
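Calcium flux readout: force-coupled, inducible Hek293 Trex D1 line, cells induced overnight at 30 C with tetracycline, dye-loaded 30–90 min at RT. Antagonism scored against EC80 dopamine challenge given 180 s after compound.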
D1 agonist: agonists of human D1 dopamine receptor | HEK293 T-REx D1 cells, calcium flux, agonist mode | activation, % at 2 µM | P21728 | AID 504660 | 360,000 compounds, 1% hits; note: 0% is about no effect
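Inducible HEK293 T-REx D1 cells, force-coupled to calcium signalling, were plated at 4000 cells/well with tetracycline and held overnight at 30 C. After no-wash calcium dye loading, compound-evoked calcium rise over 180 s flagged agonists.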
D1 PAM: human D1 dopamine receptor positive modulation; 360,000 compounds, 0.036% hits; potentiation, % at 10 µM; HEK293 TREx D1 cells, calcium flux, dopamine EC20 potentiation; AID 504651; P21728; in the data active = potentiation above about 30%; note: 0% is about no effect
Numbers without * were called inactive; x = not tested or not shown. A selection: hits, their analogues and other compounds. The true share with any hit is near 3.6%. Cut-off read from the data, not from the text of the source, unless noted: active = activation above about 30%; inactive = the rest.

SMILES | LDHA inh | TRHR PAM | TRHR agonist | D1 antagonist | D1 agonist | D1 PAM
COc1cccc(C(=O)Nc2ccc3oc(-c4ccc(OC)c(Cl)c4)nc3c2)c1 | -7 | x | x | x | x | x
COc1ccc(-c2c(C)oc3cc(OCCN4CCN(C)CC4)ccc3c2=O)cc1 | -1 | x | x | x | x | x
Cc1ccccc1CNC(=O)CCCn1c(=O)c2cccn2c2ccccc21 | -7 | 17 | 0 | 2 | 4 | -4
O=C(NC1CCCCC1)c1ccc(CS(=O)Cc2ccccc2Cl)o1 (stereo unspecified) | -1 | -3 | 0 | -64* | -1 | -2
OCCN(CCO)CC(O)COc1cccc2ccccc12 (stereo unspecified) | 13 | x | x | x | x | x
CC(C)N(Cc1nc(-c2ccccc2)no1)C(=O)CCCN1C(=O)c2ccccc2C1=O | -18 | 9 | 0 | -49* | 5 | -6
Cc1cc(C)cc(C(=O)NC(=S)Nc2ccc(-c3cc4ccccc4oc3=O)cc2)c1 | 0 | 1 | 0 | -57* | 0 | -10
COc1cc(-c2nnn(CC(=O)Nc3ccc(OC(F)(F)F)cc3)n2)cc(OC)c1OC | -3 | -27 | 3 | -32* | 2 | -3
Cc1ccc(CCNc2ncnc3onc(C)c23)cc1 | -1 | -9 | -1 | -36* | 22 | -8
O=c1cc(CN2CCCN(Cc3ccc(C(F)(F)F)cc3)CC2)nc2ccc(Cl)cn12 | -2 | x | x | x | x | x
COc1cc(-c2nc3cnccn3c2Nc2ccc(C)cc2)ccc1O | -1 | -1 | -1 | -15 | 0 | 5
COc1cc(OC)c(NC(=O)c2ccccc2F)cc1Cl | -2 | 2 | 0 | 12 | 1 | 2
CN(CC(=O)Nc1ccc(F)cc1)C(=O)Cn1c(=O)oc2ccccc21 | 1 | 7 | 1 | 2 | 3 | 0
CN(C)c1ccc(C(=O)NNC(=O)c2ccc(F)cc2)cc1 | 7 | x | x | x | x | x
Cc1cc(C)nc(NC(=O)c2csc3ccccc23)n1 | -7 | x | x | x | x | x
COc1ccc(/C=N/NC(=O)c2nnn(-c3nonc3N)c2-c2cccc(OC)c2)cc1 | -11 | 30 | 8 | 5 | 99* | 14
CC(C)(C)c1cc(/C=N/NC(=O)Cc2nc3ccccc3[nH]2)cc(C(C)(C)C)c1O | 5 | 7 | -1 | -35* | 2 | -3
CN(C)/C=C(/C(=O)c1ccc(Cl)cc1)n1cncn1 | 0 | -1 | 0 | -33* | 3 | -3
Cc1ccc(S(=O)(=O)NCc2ccc(C(=O)NC3CC3)cc2)cc1 | -5 | -1 | 0 | -6 | 2 | -3
Cc1ccc(N(C(C)C(=O)N2CCCCCC2)S(C)(=O)=O)cc1 (stereo unspecified) | 3 | x | x | x | x | x
COc1ccc(-c2nnc(SCC(=O)Nc3ccc(C(C)=O)cc3)nc2-c2ccc(OC)cc2)cc1 | -9 | 2 | 0 | -70* | 3 | -9
CCOc1ccc(NC(=O)c2cc(S(=O)(=O)N3CCc4ccccc43)ccc2F)cc1 | -9 | -1 | 0 | 10 | -1 | -2
O=C(Cc1ccccc1)Nc1ccc(NC(=O)c2ccccc2)c(Cl)c1 | -2 | -3 | 0 | 7 | 4 | -5
CC1=C(C(=O)N(C(C)C)C(C)C)CC(CC(=O)NC2CCCCC2)C(=O)N1Cc1ccccc1 (stereo unspecified) | -34* | x | x | x | x | x
CC(=O)Nc1ccnc(-c2cccnc2)n1 | 0 | 1 | 1 | -4 | 0 | 0
SMILES | LDHA inh | TRHR PAM | TRHR agonist | D1 antagonist | D1 agonist | D1 PAM
COCCCNC(=O)c1c(NC(=O)Cc2coc3cc(C)ccc23)sc2c1CCCC2 | -1 | 3 | 0 | -66* | 1 | 0
Cc1cc(C)n(CCCN2CCC(C(=O)Nc3cccc(-c4cccc(F)c4)c3)CC2)n1 | -2 | -3 | 1 | -58* | 34* | -8
COc1ccc(OCc2nc3ccccc3n2Cc2ccccc2Cl)cc1 | -2 | 1 | 0 | -1 | 16 | -4
CC1CCC(NC(=O)CN(C)S(=O)(=O)c2ccc3c(c2)CCC(=O)N3)CC1 (stereo unspecified) | -11 | 2 | 0 | -31* | 3 | -2
CCN1C(=O)/C(=C/c2cnn(C)c2C)SC1=S | x | -5 | 1 | -32* | 2 | 4
COc1ccc(-c2c(C(F)(F)F)oc3cc(OCC#N)ccc3c2=O)cc1 | 11 | x | x | x | x | x
O=C(O)c1ccc(-c2ccc(/C=c3/sc4nc5ccccc5n4c3=O)o2)cc1Cl | -3 | 5 | 55* | -20 | 48* | -5
CCOCCn1c(N2CCN(Cc3cccc(C)c3)CC2)nc2c1c(=O)[nH]c(=O)n2C | 1 | x | x | x | x | x
COc1ccc(OC)c(/C=C/C(=O)OCC(=O)Nc2ccc(Cl)c(S(=O)(=O)N(C)C)c2)c1 | -3 | 0 | 0 | -35* | 7 | 3
C/C(=N\Nc1ccc([N+](=O)[O-])cc1)c1ccco1 | -12 | -2 | 4 | -3 | 33* | -7
CCOc1ccc(Cn2nnc(C(=O)NCCc3ccc(Cl)cc3)c2N)cc1 | -8 | -3 | 0 | -37* | 1 | x
CCC1CCC(C(=O)NC(C(=O)Nc2cccc(OC)c2)C(C)C)CC1 (stereo unspecified) | -5 | -9 | 0 | -32* | 4 | -1
COc1ccc(N2CC(C(=O)O)CC2=O)cc1OC (stereo unspecified) | 6 | x | x | x | x | x
Cc1ccc(C(=O)NCCOc2cccc(C)c2)cc1 | 2 | -3 | -1 | -4 | 1 | 5
CC(C)(C)n1cnnc1Sc1ncccc1[N+](=O)[O-] | 0 | 3 | 1 | -32* | 3 | 11
CCOc1nc2ccccc2nc1N1CCC(C(=O)Nc2cccc(F)c2)CC1 | 4 | x | x | x | x | x
CCN1CCN(Cc2nc3c(c(=O)n(C)c(=O)n3C)n2CCCO)CC1 | 17 | x | x | x | x | x
CC(=O)Nc1cccc(C(=O)OCC(=O)c2ccccc2Cl)c1 | -4 | -3 | 0 | -19 | 3 | -6
CN(Cc1c(F)cccc1Cl)S(=O)(=O)c1ccc2c(c1)CCC2 | -12 | x | x | x | x | x
CN(CC(=O)Nc1cccc(F)c1)C(=O)c1ccc2c(=O)n3c(nc2c1)CCC3 | -1 | 1 | 1 | -13 | 1 | -3
CCOC(=O)N1CCN(Cc2nc3cc(NC(=O)c4ccc(OC)cc4)ccc3n2C(C)C)CC1 | 10 | -21 | 0 | -39* | 1 | -3
O=S(=O)(Nc1c(O)ccc2ccccc12)c1ccccc1 | 9 | x | x | x | x | x
COCc1cc(C)nc(SCC(=O)Nc2ccc3c(c2)OCCO3)c1C#N | 0 | -5 | -1 | -31* | 7 | -5
CCN(CC)c1ccc(/C=C(\C#N)C(=O)c2ccc(Br)cc2)cc1 | -9 | 7 | 109* | -48* | 259* | -10
